In PubChem BioAssay (NCI):
About 83,000 compounds went through this panel and 20% of them were active in at least one assay; those are over-represented in the sample as a whole.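 The test compound was applied at a single concentration to cells in 96-well plates for 48 hours, and percent growth was recorded.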 A number with no mark means an inactive call. Calls of active or inactive are those of the source. How the source made its calls: active means growth percent below 10; inactive means the rest.

What follows are molecules tested on DU-145 prostate (assay: NCI-60 one-dose screen, 48 h (100 = growth as untreated, 0 = no growth, -100 = all killed)). Settings: 10 µM unless noted.
With `COc1ccc(N2CCC(=O)NC2=S)cc1` the growth was 115%.
`Oc1c(Cl)cc(Cl)c2ccc(Cn3cc(-c4cc(F)cc(F)c4)nn3)nc12` showed a growth of 58.5%.
`CO/N=C(/C)c1ccc(NC(=O)CSc2nnc(-c3ccncc3)n2-c2ccccc2)cc1` was tested, and the growth was 52%.
`O=C1c2cccnc2C(=O)c2c1c(C(=O)NCCn1ccnc1)c1ccccn21` was tested, and the growth was 29.9%.
`O=C1NC(=O)c2c1c1c3ccccc3ccc1c1[nH]c3ccc(Br)cc3c21` was tested, and the growth was 22.5%.
In the case of `Cc1ccc(-c2nc3nc(-c4ccccc4)nc(N4CCNCC4)c3o2)cc1`, the growth was -86.8% (active).
In the case of `CC(C)(C)n1cc(-c2ccnc(NCCNS(=O)(=O)c3cccc(F)c3)c2)c(-c2ccccc2)n1`, the growth was 96.1%.
Work on `Cc1c(-n2nnc(-c3nc4ccccc4s3)c2N)c(=O)n(-c2ccccc2)n1C` yielded a growth of 115%.
